Consider 33 compounds from PubChem BioAssay (NCATS).

For orientation: viability means a read-out of living cells in per cent, often relative to untreated cells.

Test [1] can be described thus: Quantitative High-Throughput drug screen in 47 multiple myeloma cell lines against the NCATS MIPE library collection: KMS28PE_JCRB cell viability assay (AID 1918983). Further: nearly all actives have a fitted effect of over 35% in size. Further: potency means the concentration at half of the fitted maximal effect. In a few lines: (§1)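 Myeloma cells (500/well) treated with MIPE 4.0 compounds for 48 h at 37 °C, 5% CO2. Viability read as ATP via CellTiter-Glo luminescence after 5 min at RT; DMSO-only wells = 100%, media-only = 0% viability.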

Test [2] in a line: Quantitative High-Throughput drug screen in 47 multiple myeloma cell lines against the NCATS MIPE library collection: L363_DSMZ cell viability assay (AID 1918984). Further: nearly all actives have a fitted effect of over 40% in size. Further: potency means the concentration at half of the fitted maximal effect. In a few lines:
as §1

The nature of test [3]: Quantitative High-Throughput drug screen in 47 multiple myeloma cell lines against the NCATS MIPE library collection: OCIMY7_PLB cell viability assay (AID 1918987). Further: nearly all actives have a fitted effect of over 65% in size. Further: potency means the concentration at half of the fitted maximal effect. In a few lines:
as §1

Test [4] is described as follows: Quantitative High-Throughput drug screen in 47 multiple myeloma cell lines against the NCATS MIPE library collection: OPM1_PLB cell viability assay (AID 1918989). Further: nearly all actives have a fitted effect of over 40% in size. Further: potency means the concentration at half of the fitted maximal effect. In a few lines:
as §1

The nature of test [5]: Quantitative High-Throughput drug screen in 47 multiple myeloma cell lines against the NCATS MIPE library collection: U266_ATCC cell viability assay (AID 1919864). Further: nearly all actives have a fitted effect of over 35% in size. Further: potency means the concentration at half of the fitted maximal effect. The procedure, abridged:
as §1

A short description of test [6]: Quantitative High-Throughput drug screen in 47 multiple myeloma cell lines against the NCATS MIPE library collection: LP1_DSMZ cell viability assay (AID 1918982). Further: nearly all actives have a fitted effect of over 35% in size. In a few lines: as §1
Test [7] in a line: Quantitative High-Throughput drug screen in 47 multiple myeloma cell lines against the NCATS MIPE library collection: SKMM1_PLB cell viability assay (AID 1919863). Further: nearly all actives have a fitted effect of over 35% in size. Further: potency means the concentration at half of the fitted maximal effect. On viability: series mostly up to about 46 µM. As to conditions: SKMM1 myeloma viability, CellTiter-Glo ATP, 48 h; viability: active compounds read low. The procedure, abridged:
as §1

The nature of test [8]: Quantitative High-Throughput drug screen in 47 multiple myeloma cell lines against the NCATS MIPE library collection: KMS34_JCRB cell viability assay (AID 1918985). Further: nearly all actives have a fitted effect of over 40% in size. Further: potency means the concentration at half of the fitted maximal effect. In a few lines:
as §1

Test [9] is described as follows: Quantitative High-Throughput drug screen in 47 multiple myeloma cell lines against the NCATS MIPE library collection: OCIMY5_PLB cell viability assay (AID 1918988). Further: nearly all actives have a fitted effect of over 65% in size. Further: potency means the concentration at half of the fitted maximal effect. In a few lines: as §1

Inconclusive results are not listed. Values without a mark were called inactive. Active and inactive are the calls of the source. The call rests on the fitted dose curve; in most records, active means well fitted cell-killing curve with a large enough effect; inconclusive means small, poorly fitted or top-dose-only effect, or effect the other way; inactive means no such curve, though single readings can be large or run the other way.

Turning to `CCOP(=O)(OCC)C(C)NC(=O)N(CCCl)N=O` (stereo not given), the Potency entry in [1], in test [2], in test [3], in test [4] and in test [5] was “inactive” in each case.

`NC1CC1c1ccccc1` (stereo not given): the Potency result in test [6], in test [4] and in test [5] was “inactive” throughout.

As for `C[C@H]([C@H](O)CCC(C)(C)O)[C@H]1CC[C@@]2(O)C3=CC(=O)[C@@H]4C[C@@H](O)[C@@H](O)C[C@]4(C)[C@@H]3CC[C@]12C`, the Potency result in test [6], in [2], in [4] and in [5] was “inactive” each time.

As to `COC1=C[C@@H]2[C@@H]3Cc4ccc(OC)c(O)c4[C@]2(CCN3C)CC1=O`, in test [1], the Potency result was “inactive”. Besides, the Potency in test [2] is 2.96 µM (active); in test [4], 9.35 µM (active); in [5], 2.35 µM (active).

Regarding `CC(=CCCC1=CCC(C2=CC(=O)OC2O)OC1O)CCC1=C(C)CCCC1(C)C` (stereo not given), in test [6], the Potency result is “inactive”. In addition, the Potency in test [2] was 2.35 µM (active); in test [4], 11.8 µM (active); in test [5], 18.7 µM (active). Also, the viability in test [7] is 104%.

With `N#C[C@H](O[C@@H]1O[C@H](CO[C@@H]2O[C@H](CO)[C@H](O)[C@H](O)[C@H]2O)[C@H](O)[C@H](O)[C@H]1O)c1ccccc1`, the Potency is 23.5 µM (active) in test [1]; 8.33 µM (active) in test [8]; 10.5 µM (active) in [3]; 20.9 µM (active) in [9]; 26.4 µM (active) in test [4]; 23.5 µM (active) in test [5].

`C[C@]12Cc3cn[nH]c3C[C@@H]1CC[C@@H]1[C@H]2CC[C@@]2(C)[C@H]1CC[C@]2(C)O`: the Potency result in test [8] and in test [5] was “inactive” throughout.

On to `CCOC(=O)c1c(C(C#N)=CN)c2ccc(Cl)c(Cl)c2n1C`, for which the Potency entry in test [4] was “inactive”.

As to `C[C@]12CCC(=O)C(O)=C1CC[C@@H]1[C@H]3CCC(=O)[C@@]3(C)CC[C@@H]12`, the Potency entry in [6], in [8] and in test [4] was “inactive” throughout. Moreover, the Potency in [9] is 18.7 µM (active).

For the compound `COc1cc([C@@H]2c3cc4c(cc3[C@@H](O)C3COC(=O)C32)OCO4)cc(OC)c1O` (stereo not given in full), the Potency is 0.0418 µM (active) in test [1]; 0.0132 µM (active) in [2]; 0.0187 µM (active) in test [8]; 0.0105 µM (active) in [9]; 0.0526 µM (active) in [4].

With `CC[C@@H](C(N)=O)N1CCCC1=O`, the Potency result in test [6] and in test [5] was “inactive” in each case. For the same compound, in test [4], the Potency is 26.4 µM (active).

Turning to `C=C1C[C@H]2[C@H]3CCC(=O)[C@@]3(C)CC[C@@H]2[C@@]2(C)C=CC(=O)C=C12`, the Potency entry in test [6] was “inactive”. Further, the Potency in [5] is 20.9 µM (active).

For `CCNC(=O)CC1N=C(c2ccc(Cl)cc2)c2cc(OC)ccc2-n2c(C)nnc21` (stereo not given), the Potency in [1] was 20.9 µM (active); in test [3], 18.7 µM (active); in test [5] it was 18.7 µM (active).

Consider `CC(C)N[C@@H]1CCn2c(=O)[nH]c3cccc(c32)[C@@H]1O`, for which the Potency is 20.9 µM (active) in [1]; 3.32 µM (active) in test [2]; 10.5 µM (active) in [8]; 0.118 µM (active) in test [9]; 11.8 µM (active) in test [4]; 1.66 µM (active) in test [5].

In the case of `CC(=Cc1csc(C)n1)[C@@H]1C[C@H]2O[C@]2(C)CCC[C@H](C)[C@@H](O)[C@@H](C)C(=O)C(C)(C)[C@@H](O)CC(=O)O1`, the Potency entry in test [6] and in test [8] was “inactive” in each case.

Take `CC[C@H]1C=CC=CC[C@@H](C)[C@H](O)[C@@](C)(O)C(=O)[C@@H](C)[C@H](O)[C@@H](C)C(=O)[C@@H](C)[C@H](O)[C@@H](C)C=CC(=O)O[C@@H]2[C@@H](C)[C@H](CC1)O[C@]1(CC[C@H](C)[C@H](C[C@@H](C)O)O1)[C@H]2C`: the Potency in test [1] is 20.9 µM (active); in test [2] it was 0.001 µM (active); in test [3], 0.001 µM (active); in test [9] it was 0.0017 µM (active); in test [7], 20.9 µM (active); in [5], 20.9 µM (active).

On to `C[C@]12COC(=O)C[C@@H]1CC[C@@H]1[C@H]2CC[C@@]2(C)[C@H]1CC[C@]2(C)O`, for which the Potency result in test [1], in test [2], in [9], in [4] and in test [5] was “inactive” in each case.

As to `C[C@](O)(COc1ccc(C#N)cc1)C(=O)Nc1ccc(C#N)c(C(F)(F)F)c1`, the Potency entry in test [6], in [8] and in test [5] was “inactive” in each case. In [3], the Potency is 26.4 µM (active).

Turning to `COc1ccc2c(c1)CN(C)CC2c1ccc(Cl)c(Cl)c1` (stereo not given), the Potency in [1] was 18.7 µM (active); in test [2] it was 13.2 µM (active); in test [9] it was 11.8 µM (active); in [4] it was 18.7 µM (active).

For `C[C@]12CC[C@@H]3[C@@H](CCC4=CC(=O)CC[C@@H]43)[C@@H]1CC[C@@H]2OC(=O)CCc1ccccc1`, the Potency result in [5] is “inactive”.

`CC(=O)Nc1ccc(OC[C@](C)(O)C(=O)Nc2ccc([N+](=O)[O-])c(C(F)(F)F)c2)cc1`: the Potency result in test [4] is “inactive”.

With `C=C[C@@H]1CN2CCC1C[C@@H]2[C@@H](O)c1ccnc2ccccc12` (stereo not given in full), the Potency is 18.7 µM (active) in test [1]; 7.43 µM (active) in test [3]; 20.9 µM (active) in test [9]; 16.6 µM (active) in [4]; 23.5 µM (active) in [7]; 13.2 µM (active) in [5].

Consider `Clc1ccccc1C(c1ccccc1)(c1ccccc1)n1cccn1`, for which the Potency in test [1] was 11.8 µM (active); in test [5] it was 10.5 µM (active). In test [4], the Potency entry is “inactive”.

Regarding `COC[C@H]1OC(=O)c2coc3c2[C@@]1(C)C1=C(C3=O)[C@@H]2CC[C@H](O)[C@@]2(C)C[C@@H]1OC(C)=O`, the Potency is 1.32 µM (active) in [1]; 2.35 µM (active) in test [2]; 2.09 µM (active) in test [8]; 0.332 µM (active) in [4]; 7.43 µM (active) in test [7]; 16.6 µM (active) in test [5].

For the compound `CN[C@@H]1Cc2cccc3[nH]c(=O)n(c23)C1`, the Potency entry in test [1], in test [4] and in test [5] was “inactive” each time.

Consider `c1cc2c(cc1[C@H]1OC[C@H]3[C@H]1CO[C@H]3c1ccc3c(c1)OCO3)OCO2`, for which the Potency result in [1] and in [4] was “inactive” in each case.

Consider `Cc1c(C(=O)c2cccc3ccccc23)c2cccc3c2n1[C@H](CN1CCOCC1)CO3`, for which the Potency was 26.4 µM (active) in [1]; 3.72 µM (active) in [2]; 23.5 µM (active) in test [8]; 13.2 µM (active) in test [3]; 23.5 µM (active) in test [9]; 23.5 µM (active) in test [4]. Also, the Potency in test [5] was 18.7 µM (active).

For `CC(=O)OCC1=C(C(=O)O)N2C(=O)[C@@H](N)[C@@H]2SC1`, the Potency entry in test [1], in test [4] and in test [5] was “inactive” throughout. For the same compound, the viability in test [7] is 121%.

Regarding `C[C@]12CC[C@H]3[C@@H](CCC4=CC(=O)CC[C@@]43C)[C@H]1CC[C@H]2OC(=O)CCC1CCCC1`, the Potency result in [1], in [2] and in [5] was “inactive” in each case.

For the compound `COc1ccc(C(=O)c2c(C)n(CCN3CCOCC3)c3cc(I)ccc23)cc1`, the Potency in [2] was 8.33 µM (active); in test [8], 20.9 µM (active); in [9] it was 9.35 µM (active); in test [4], 18.7 µM (active).

As for `O=C(N[C@@H](COc1ccc2[nH]c(=O)[nH]c2c1)c1ccccc1)c1cccn(Cc2ccc(F)c(F)c2)c1=O`, the Potency in test [2] is 18.7 µM (active). Further, the Potency entry in test [8] is “inactive”.

With `COc1ccc(N(C(=O)Oc2c(C)cccc2C)c2ccnc(Nc3ccc(N4CCN(C)CC4)cc3)n2)c(OC)c1`, the Potency in test [1] is 18.7 µM (active); in [8], 1.05 µM (active); in test [9] it was 1.18 µM (active); in test [4] it was 20.9 µM (active).

Regarding `C=CCON=C(C[C@H]1O[C@@H]2O[C@]3(C)CC[C@@H]4[C@H](C)CC[C@@H]([C@H]1C)[C@@]24OO3)[C@H]1O[C@@H]2O[C@]3(C)CC[C@H]4[C@H](C)CC[C@@H]([C@@H]1C)[C@@]24OO3`, the Potency in test [1] was 0.264 µM (active); in test [8] it was 0.264 µM (active); in [9] it was 0.187 µM (active); in test [4], 0.526 µM (active); in [5], 0.332 µM (active).
